# Test results taken from publication PMC7862700, “An all-to-all approach to the identification of sequence-specific readers for epigenetic DNA modifications on cytosine”.
# Assays:
# Assay in all cases: DAPPL (digital affinity profiling via proximity ligation, sequencing); 10 mM Tris-HCl pH 7.5, 50 mM NaCl, 1 mM DTT, 4% glycerol, room temperature, 30 min; GST-TFs on glutathione beads, 16-mer random dsDNA library, 0.1% formaldehyde crosslink after washing; high values mean tight binding
# [1] = target: T1, FEV (Homo sapiens, UniProt Q99581 1-238); details: protein: recombinant; tags: N-terminal GST; dsDNA, one strand shown
# T1 sequence: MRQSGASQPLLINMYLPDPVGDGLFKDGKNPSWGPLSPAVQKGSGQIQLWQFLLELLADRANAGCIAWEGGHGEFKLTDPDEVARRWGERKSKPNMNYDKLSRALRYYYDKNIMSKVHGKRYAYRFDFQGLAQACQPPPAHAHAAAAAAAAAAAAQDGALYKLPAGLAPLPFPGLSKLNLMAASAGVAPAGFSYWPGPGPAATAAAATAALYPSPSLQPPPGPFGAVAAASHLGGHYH
# Outline: (§1)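 Human transcription factors were made in yeast as GST fusions, captured on glutathione beads and barcoded with DNA. With a tag-only sample included, the pool was incubated with 200 nmole of a random double-stranded 16-mer DNA library in Tris/NaCl/DTT/glycerol buffer at room temperature for 30 min, then crosslinked with 0.1% formaldehyde after washing, ligated by proximity, amplified and sequenced. For binding signal, each hexamer's read frequency for a factor is divided by its frequency for the tag-only sample.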
# [2] = target: ETV5 (Homo sapiens, UniProt P41161 1-510); details: protein: recombinant; tags: N-terminal GST; dsDNA, one strand shown
# Outline: as §1
# [3] = target: HSF1 (Homo sapiens, UniProt Q00613 1-529); details: protein: recombinant; tags: N-terminal GST; chain copies: 3; dsDNA, one strand shown
# Outline: as §1
# [4] = target: T2, SPIC (Homo sapiens, UniProt Q8N5J4 1-248); details: protein: recombinant; tags: N-terminal GST; dsDNA, one strand shown
# T2 sequence: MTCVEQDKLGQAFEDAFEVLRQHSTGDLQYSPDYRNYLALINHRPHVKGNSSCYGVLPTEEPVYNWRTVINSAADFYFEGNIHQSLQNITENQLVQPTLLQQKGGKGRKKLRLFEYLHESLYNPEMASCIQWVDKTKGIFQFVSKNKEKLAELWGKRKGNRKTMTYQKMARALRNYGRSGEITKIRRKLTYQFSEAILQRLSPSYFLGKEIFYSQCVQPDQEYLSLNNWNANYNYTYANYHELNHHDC
# Outline: as §1
# [5] = target: ELF4 (Homo sapiens, UniProt Q99607 1-663); details: protein: recombinant; tags: N-terminal GST; dsDNA, one strand shown
# Outline: as §1
# [6] = target: T3, ELK4 (Homo sapiens, UniProt P28324-2 1-405); details: protein: recombinant; tags: N-terminal GST; dsDNA, one strand shown
# T3 sequence: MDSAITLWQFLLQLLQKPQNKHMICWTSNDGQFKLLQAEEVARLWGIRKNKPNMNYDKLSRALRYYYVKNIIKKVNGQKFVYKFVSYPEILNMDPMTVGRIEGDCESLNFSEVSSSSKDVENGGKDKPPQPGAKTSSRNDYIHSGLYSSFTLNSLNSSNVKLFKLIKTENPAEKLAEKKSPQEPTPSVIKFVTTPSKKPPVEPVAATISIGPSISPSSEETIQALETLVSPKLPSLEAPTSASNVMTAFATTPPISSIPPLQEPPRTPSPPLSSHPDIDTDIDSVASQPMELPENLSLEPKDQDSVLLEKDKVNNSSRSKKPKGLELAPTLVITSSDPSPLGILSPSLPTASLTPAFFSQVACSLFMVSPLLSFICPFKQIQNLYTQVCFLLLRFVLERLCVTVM
# Outline: as §1
# [7] = target: T4, ETV2 (Homo sapiens, UniProt O00321 1-342); details: protein: recombinant; tags: N-terminal GST; dsDNA, one strand shown
# T4 sequence: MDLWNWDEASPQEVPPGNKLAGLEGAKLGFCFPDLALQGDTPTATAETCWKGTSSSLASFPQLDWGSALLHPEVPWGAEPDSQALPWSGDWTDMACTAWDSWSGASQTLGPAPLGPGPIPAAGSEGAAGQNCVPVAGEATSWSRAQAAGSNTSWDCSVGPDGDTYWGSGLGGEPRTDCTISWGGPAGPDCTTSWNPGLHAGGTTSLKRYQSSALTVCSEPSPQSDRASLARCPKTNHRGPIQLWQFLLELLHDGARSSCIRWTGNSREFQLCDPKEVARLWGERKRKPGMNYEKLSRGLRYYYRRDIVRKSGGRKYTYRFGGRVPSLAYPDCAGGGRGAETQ
# Outline: as §1
# [8] = target: T5, ELF3 (Homo sapiens, UniProt P78545 1-371); details: protein: recombinant; tags: N-terminal GST; dsDNA, one strand shown
# T5 sequence: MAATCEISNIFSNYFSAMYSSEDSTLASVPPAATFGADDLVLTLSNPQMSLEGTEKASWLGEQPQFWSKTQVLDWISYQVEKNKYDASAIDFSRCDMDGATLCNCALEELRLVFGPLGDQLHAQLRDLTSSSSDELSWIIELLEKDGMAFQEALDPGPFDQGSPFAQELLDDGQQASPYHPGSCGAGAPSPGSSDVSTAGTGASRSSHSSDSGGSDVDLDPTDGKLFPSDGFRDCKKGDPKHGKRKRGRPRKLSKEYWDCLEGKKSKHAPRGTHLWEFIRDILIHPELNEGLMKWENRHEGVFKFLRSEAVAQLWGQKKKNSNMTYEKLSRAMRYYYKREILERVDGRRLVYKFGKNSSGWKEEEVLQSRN
# Outline: as §1
# [9] = target: CRX (Homo sapiens, UniProt O43186 1-299); details: protein: recombinant; tags: N-terminal GST; dsDNA, one strand shown
# Outline: as §1
# [10] = target: ETV1 (Homo sapiens, UniProt P50549 1-477); details: protein: recombinant; tags: N-terminal GST; dsDNA, one strand shown
# Outline: as §1
# Chain of ETV5 (P41161 whole entry): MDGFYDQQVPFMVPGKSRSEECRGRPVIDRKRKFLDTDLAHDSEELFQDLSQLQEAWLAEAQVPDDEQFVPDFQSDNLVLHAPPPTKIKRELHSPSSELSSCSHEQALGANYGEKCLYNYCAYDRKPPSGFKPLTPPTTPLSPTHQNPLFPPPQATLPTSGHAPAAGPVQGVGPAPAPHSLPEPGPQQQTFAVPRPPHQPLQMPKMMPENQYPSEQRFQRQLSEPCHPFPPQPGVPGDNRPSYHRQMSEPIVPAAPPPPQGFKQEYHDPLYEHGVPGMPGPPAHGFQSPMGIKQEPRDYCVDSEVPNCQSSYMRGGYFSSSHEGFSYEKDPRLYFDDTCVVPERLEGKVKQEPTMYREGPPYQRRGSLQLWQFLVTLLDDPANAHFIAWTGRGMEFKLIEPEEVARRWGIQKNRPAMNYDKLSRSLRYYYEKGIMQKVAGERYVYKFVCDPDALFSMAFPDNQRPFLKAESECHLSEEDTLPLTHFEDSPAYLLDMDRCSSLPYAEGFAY
# Chain of ETV1 (P50549 whole entry): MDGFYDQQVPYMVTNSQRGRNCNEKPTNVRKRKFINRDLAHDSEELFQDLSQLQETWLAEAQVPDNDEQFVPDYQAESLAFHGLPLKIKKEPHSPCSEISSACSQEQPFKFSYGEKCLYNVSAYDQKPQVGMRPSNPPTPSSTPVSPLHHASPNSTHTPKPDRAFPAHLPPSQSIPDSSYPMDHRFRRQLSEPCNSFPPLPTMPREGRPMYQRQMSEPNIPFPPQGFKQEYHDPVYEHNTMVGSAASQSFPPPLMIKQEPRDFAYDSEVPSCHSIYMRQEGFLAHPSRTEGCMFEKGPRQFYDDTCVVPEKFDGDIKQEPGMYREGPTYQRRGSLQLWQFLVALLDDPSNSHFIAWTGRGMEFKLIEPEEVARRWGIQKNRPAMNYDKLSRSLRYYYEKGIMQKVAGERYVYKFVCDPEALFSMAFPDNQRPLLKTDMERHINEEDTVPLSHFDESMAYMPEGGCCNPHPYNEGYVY
# Chain of ELF4 (Q99607 whole entry): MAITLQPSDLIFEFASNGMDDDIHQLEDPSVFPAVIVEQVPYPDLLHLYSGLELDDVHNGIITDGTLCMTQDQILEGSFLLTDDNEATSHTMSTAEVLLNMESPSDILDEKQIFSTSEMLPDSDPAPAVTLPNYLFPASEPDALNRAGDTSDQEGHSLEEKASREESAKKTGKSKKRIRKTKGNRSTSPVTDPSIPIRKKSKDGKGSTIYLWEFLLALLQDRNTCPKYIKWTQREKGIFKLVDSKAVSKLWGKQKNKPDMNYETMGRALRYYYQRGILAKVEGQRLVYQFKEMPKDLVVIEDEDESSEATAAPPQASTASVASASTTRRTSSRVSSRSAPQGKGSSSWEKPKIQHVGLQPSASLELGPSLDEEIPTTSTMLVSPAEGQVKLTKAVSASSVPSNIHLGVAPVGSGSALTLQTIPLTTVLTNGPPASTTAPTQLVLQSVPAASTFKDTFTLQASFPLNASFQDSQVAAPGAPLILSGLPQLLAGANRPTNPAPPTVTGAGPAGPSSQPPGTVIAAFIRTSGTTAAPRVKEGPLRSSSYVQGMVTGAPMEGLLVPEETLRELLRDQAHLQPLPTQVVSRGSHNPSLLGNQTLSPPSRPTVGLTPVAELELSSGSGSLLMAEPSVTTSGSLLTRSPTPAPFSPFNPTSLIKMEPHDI
# Chain of CRX (O43186 whole entry): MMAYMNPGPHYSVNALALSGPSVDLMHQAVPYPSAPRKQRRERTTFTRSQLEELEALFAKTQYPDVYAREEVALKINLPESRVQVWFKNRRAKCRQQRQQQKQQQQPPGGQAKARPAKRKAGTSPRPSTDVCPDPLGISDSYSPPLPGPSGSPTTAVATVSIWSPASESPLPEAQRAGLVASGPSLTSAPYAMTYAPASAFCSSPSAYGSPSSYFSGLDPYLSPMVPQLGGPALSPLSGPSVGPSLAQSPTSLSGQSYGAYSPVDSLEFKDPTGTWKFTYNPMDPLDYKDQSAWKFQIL
# Chain of HSF1 (Q00613 whole entry): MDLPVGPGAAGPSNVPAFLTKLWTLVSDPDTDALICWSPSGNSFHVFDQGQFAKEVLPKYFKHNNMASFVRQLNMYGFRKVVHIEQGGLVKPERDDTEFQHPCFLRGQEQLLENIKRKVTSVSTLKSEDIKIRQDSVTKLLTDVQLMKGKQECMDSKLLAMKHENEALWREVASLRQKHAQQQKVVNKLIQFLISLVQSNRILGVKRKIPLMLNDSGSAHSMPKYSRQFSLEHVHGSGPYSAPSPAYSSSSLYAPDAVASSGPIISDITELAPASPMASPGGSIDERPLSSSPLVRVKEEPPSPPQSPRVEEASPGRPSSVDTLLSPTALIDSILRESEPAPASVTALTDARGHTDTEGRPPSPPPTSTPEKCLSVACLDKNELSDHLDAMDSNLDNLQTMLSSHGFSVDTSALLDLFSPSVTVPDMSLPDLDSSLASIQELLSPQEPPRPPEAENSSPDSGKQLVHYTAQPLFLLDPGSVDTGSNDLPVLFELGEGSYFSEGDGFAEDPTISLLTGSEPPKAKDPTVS
sequence,measurement,setting,value
TCTCTT,binding signal,[1],"1.41 fold enrichment (6-mer frequency, TF over GST control)"
same,binding signal,[2],"1.39 fold enrichment (6-mer frequency, TF over GST control)"
same,binding signal,[3],"1.39 fold enrichment (6-mer frequency, TF over GST control)"
same,binding signal,[4],"1.34 fold enrichment (6-mer frequency, TF over GST control)"
same,binding signal,[5],"1.34 fold enrichment (6-mer frequency, TF over GST control)"
same,binding signal,[6],"1.49 fold enrichment (6-mer frequency, TF over GST control)"
same,binding signal,[7],"1.37 fold enrichment (6-mer frequency, TF over GST control)"
same,binding signal,[8],"1.28 fold enrichment (6-mer frequency, TF over GST control)"
same,binding signal,[9],"1.58 fold enrichment (6-mer frequency, TF over GST control)"
same,binding signal,[10],"1.42 fold enrichment (6-mer frequency, TF over GST control)"
